# Bioassay records (PubChem)
# Shown are actives, neighbours in structure and some others; about 11% of the full set was active somewhere.
# BAZ2B inh: qHTS Assay for Inhibitors of BAZ2B; Bromodomain adjacent to zinc finger domain protein 2B (Homo sapiens), Q9UIF8; AlphaScreen BAZ2B-H3K14Ac peptide displacement; Potency, µM (titrated, usually from 114 µM), without a hit: at the highest dose activity change, negative = inhibition, actives largely listed as inhibitors; hit rate 4.4% among 360,000; AID 504333, 2011; also: potency is read from the fitted curve at half-maximal effect; % is scaled to controls: 0 for no effect and ±100 for the full control effect; nearly all actives have a fitted effect of over 60% in size
#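 AlphaScreen luminescence quantifies BAZ2B engagement of H3K14Ac peptide; the protein and biotinylated peptide are both at 50 nM final, buffer PBS pH 7.4 with 0.01% Tween-20, all steps at room temperature.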
# G9a block: qHTS Assay for Inhibitors of Histone Lysine Methyltransferase G9a | Potency, µM (series often up to 102 µM), for the others: top-dose activity, negative = inhibition, usual class: inhibitors | G9a H3K9 monomethylation, AlphaScreen, 2 h | AID 504332, 2011 | Histone-lysine N-methyltransferase EHMT2 (Homo sapiens), Q96KQ7 | hit rate 8.8% among 350,000; also: potency is read from the fitted curve at half-maximal effect; % is scaled to controls: 0 for no effect and ±100 for the full control effect; nearly all actives have a fitted effect of over 75% in size
#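 Using a bead-based AlphaScreen, monomethylated H3K9 product from 2 h room-temperature reactions (G9a 20 nM, peptide 500 nM, SAM 20 uM) was detected with 0.5 ug/mL rabbit anti-H3K9me1 antibody.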
# JMJD2A Tudor inh: qHTS Assay for Inhibitors of JMJD2A-Tudor Domain | Lysine-specific demethylase 4A (Homo sapiens), O75164 | AlphaScreen JMJD2A-Tudor / H3K4me3 peptide binding | Potency, µM (top dose mostly 114 µM), for inactives: at the highest dose activity change, negative = inhibition, usual class: inhibitors | hit rate 4.4% among 390,000; also: potency is read from the fitted curve at half-maximal effect; % is scaled to controls: 0 for no effect and ±100 for the full control effect; nearly all actives have a fitted effect of over 50% in size
# Target sequence (O75164 whole entry, looked up, the tested form may be a part): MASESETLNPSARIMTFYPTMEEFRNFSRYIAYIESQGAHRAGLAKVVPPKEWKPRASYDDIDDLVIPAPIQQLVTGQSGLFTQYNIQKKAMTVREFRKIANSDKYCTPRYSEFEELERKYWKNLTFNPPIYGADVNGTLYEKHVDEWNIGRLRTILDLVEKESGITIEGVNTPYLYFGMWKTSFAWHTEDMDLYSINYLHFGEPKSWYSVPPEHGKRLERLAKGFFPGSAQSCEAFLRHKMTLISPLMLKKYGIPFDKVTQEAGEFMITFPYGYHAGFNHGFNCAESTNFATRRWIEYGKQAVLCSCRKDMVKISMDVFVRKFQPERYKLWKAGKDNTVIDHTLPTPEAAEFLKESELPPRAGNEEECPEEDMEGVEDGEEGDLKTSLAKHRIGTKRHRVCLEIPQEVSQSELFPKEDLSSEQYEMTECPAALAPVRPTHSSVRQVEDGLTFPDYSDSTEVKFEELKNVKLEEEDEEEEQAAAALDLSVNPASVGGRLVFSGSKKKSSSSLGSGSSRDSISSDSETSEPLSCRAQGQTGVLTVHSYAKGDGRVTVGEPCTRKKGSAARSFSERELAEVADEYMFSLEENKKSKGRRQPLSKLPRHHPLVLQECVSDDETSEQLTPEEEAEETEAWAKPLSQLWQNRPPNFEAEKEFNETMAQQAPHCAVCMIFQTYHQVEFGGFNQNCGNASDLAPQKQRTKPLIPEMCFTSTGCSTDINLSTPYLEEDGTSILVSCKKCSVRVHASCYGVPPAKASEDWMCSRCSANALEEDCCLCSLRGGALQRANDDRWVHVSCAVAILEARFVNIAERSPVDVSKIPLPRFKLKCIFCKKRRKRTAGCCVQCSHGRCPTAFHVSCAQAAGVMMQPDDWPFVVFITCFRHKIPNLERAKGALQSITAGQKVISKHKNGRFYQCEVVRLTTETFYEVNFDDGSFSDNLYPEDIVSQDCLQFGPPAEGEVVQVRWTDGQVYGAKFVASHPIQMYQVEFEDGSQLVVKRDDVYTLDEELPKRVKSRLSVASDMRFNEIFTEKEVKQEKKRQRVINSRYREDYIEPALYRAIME
# PI5P4Ka inh: qHTS for Inhibitors of phosphatidylinositol 5-phosphate 4-kinase (PI5P4K); Phosphatidylinositol 5-phosphate 4-kinase type-2 alpha (Homo sapiens), P48426; PI5P4Kalpha enzyme, ADP-Glo luminescence, 60 min; hits give low values; max response, %; hit rate 1.2% among 330,000; active = max response of -50% or lower; inconclusive = between -30% and -50%; inactive = -30% or higher; also: value at the top dose of about 77 µM; % is scaled to controls: 0 for no effect and ±100 for the full control effect
#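 ADP-Glo luminescence end-point read after a 60 min room-temperature kinase reaction of PI5P4Kalpha plus substrate, initiated with ATP at 5 microM final. Buffer: 0.038 M HEPES pH 7.4, EGTA, 0.1% CHAPS, 5% DMSO.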
# L3MBTL1 block: qHTS Assay for the Inhibitors of L3MBTL1; Lethal(3)malignant brain tumor-like protein 1 (Homo sapiens), Q9Y468; hit rate 0.66% among 230,000; AID 485360, 2010; AlphaScreen L3MBTL1–H3K9me1 peptide binding; Potency, µM (highest dose often 57.1 µM), for the others: at the top dose activity, negative = inhibition, hits mostly inhibitors; also: potency is read from the fitted curve at half-maximal effect; % is scaled to controls: 0 for no effect and ±100 for the full control effect; nearly all actives have a fitted effect of over 60% in size
#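 Read-out is AlphaScreen signal from streptavidin donor and nickel chelate acceptor beads (10 ug/mL final each) bridging L3MBTL1 (50 nM) and biotinylated K9-monomethylated H3(1-15) peptide (75 nM), after 30 min compound exposure at room temperature.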
# HP1b chromo inh: HTS for Inhibitors of HP1-beta Chromodomain Interactions with Methylated Histone Tails. AID 540317, 2011. AlphaScreen HP1-beta / biotin-H3K9me3 peptide binding. hit rate 0.56% among 390,000. Chromobox protein homolog 1 (Homo sapiens), P83916. Potency, µM (titrated, usually from 114 µM), for inactives: at the top dose activity change, negative = inhibition, actives largely listed as inhibitors; also: potency is read from the fitted curve at half-maximal effect; nearly all actives have a fitted effect of over 70% in size
#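 HP1-beta protein (50 nM final) preincubated 30 min at room temperature with biotinylated H3(1-18)K9me3 peptide (50 nM) in PBS pH 7.4, 0.01% Tween-20, then compound added for 30 min. AlphaScreen streptavidin donor/nickel chelate acceptor beads (10 ug/mL final), 30 min dark, luminescence read.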
# Starred values were filed as active, the others as inactive; ? = inconclusive; . = no result shown; [ ] = remark or other dose. Unless noted, calls follow the shape of the dose curve; as a rule, active = well fitted inhibition curve with a large enough effect; inconclusive = small, poorly fitted or top-dose-only effect; inactive = no such curve, though single readings can be large or run the other way.
SMILES,BAZ2B inh,G9a block,JMJD2A Tudor inh,PI5P4Ka inh,L3MBTL1 block,HP1b chromo inh
CC(C)CCOc1ccc(Cn2c(=O)sc3ccccc32)cc1,196.0%,78.3%[59 µM],176.6%,.,.,199.1%
CCc1ccc(NC(=O)CN2C(=O)c3ccccc3Sc3ccc(C(=O)N4CCCC4)cc32)cc1,-14.8%,-31.0%[59 µM],-11.5%,.,.,2.5%
O=C(COC(=O)c1cncc(Br)c1)NCc1ccco1,31.6µM*,-21.8%[0.0925 µM],-35.8%,-20.6,-89.1%,29.8%
CCc1nn(CC(=O)N2CCN(c3cccc(C(F)(F)F)c3)CC2)c(=O)c2cccn12,70.8µM*,-34.8%[59 µM],?,.,.,17.2%
O=S(=O)(c1ccc2c(c1)OCCO2)N1CCN(S(=O)(=O)c2ccc3nc(Cl)c(Cl)nc3c2)CC1,.,.,-6.2%,.,.,.
CC(=O)c1c(C)n(-c2cccc(C)c2)c2ccc(OC(=O)COc3ccccc3)cc12,-0.3%,-23.5%[59 µM],-12.1%,.,.,62.4%
CCCCNc1nc(C)c(C(C)=O)cc1C#N,-25.3%,1.4%,-5.6%,2.3,6.6%,0.5%
C#CCOCCOCCOCCNc1nc(N2CCN(C(=O)C(Cc3ccc(O)cc3)n3cc(C(N)CC(C)C)nn3)CC2)nc(N2CCN(C(=O)C(Cc3cc4ccccc4[nH]3)n3cc(C(N)Cc4ccc(O)cc4)nn3)CC2)n1 (configuration not stated),35.5µM*,-0.7%[12.7 µM],.,.,?,.
O=C(CCc1nnc2n(Cc3ccccc3Cl)c(=O)c3ccccc3n12)Nc1ccccc1,-0.6%,-4.5%[59 µM],-21.1%,.,.,0.3%
COc1ccc(Nc2nc3cc(Cl)c(Cl)cc3n3cnnc23)cc1Cl,-6.9%,-10.4%[59 µM],-14.7%,.,.,10.5%
CN1CCN(C(=O)C2CCCN(S(=O)(=O)c3ccccc3)C2)CC1 (configuration not stated),?,.,20µM*,5.2,.,-16.2%
O=C(Nc1c2c(nn1-c1ccc(Cl)cc1)CS(=O)(=O)C2)c1cccc(F)c1,-1.5%,-11.7%[59 µM],-18.7%,.,.,16.8%
O=S(=O)(c1ccccc1)N1CCN(c2nc(C3CC3)nc3ccccc23)CC1,.,.,-21.1%,.,.,.
CCN(C(=O)COC(=O)c1nc(Cl)ccc1Cl)C1CCS(=O)(=O)C1 (configuration not stated),-3.3%,1.41µM*,-13.7%,-3.8,3.8%,3.3%
O=C(NCCN1CCc2ccccc2C1)C1CCN(S(=O)(=O)N2CCC3(CC2)OCCO3)CC1,?,7.7%[12.7 µM],-32.5%,.,-3.0%,7.6%
CCCCn1c(N)c(N(CCOC)C(=O)c2cnc(C)cn2)c(=O)[nH]c1=O,11.8%,39.8µM*,-9.0%,1.5,5.1%,27.0%
CCCN1C(=O)C(=O)N(CC(=O)N2c3ccccc3NC(=O)CC2C)C1=O (configuration not stated),.,.,.,-22.2,.,.
CCn1c(=O)c2cc(C(=O)N(CCCOC(C)C)Cc3ccco3)sc2c2ccccc21,-23.9%,-7.4%[59 µM],-15.8%,.,.,32.3%
CCOC(=O)c1c(-c2ccccc2)csc1NC(=O)/C(C#N)=C/c1ccc(OC)c(OC)c1,0.5%,4.1%[59 µM],-9.7%,-8.9,-12.5%,21.7%
CC(C)c1cnc2c(c1SCC(=O)NCc1ccccc1Cl)c(=O)n(C)c(=O)n2C,2.4%,-22.3%[59 µM],-2.6%,.,.,23.7%[57 µM]
O=C(O)c1cc(-c2ccc(/C=N/Nc3ccc([N+](=O)[O-])cn3)o2)ccc1Cl,.,79.4µM*,39.8µM*,-61.0*,.,?
CC(OC(=O)c1ccc(C#N)cc1)C(=O)Nc1ccc(Cl)cn1 (configuration not stated),10.1%,56.2µM*,1.4%,1.6,7.8%,17.9%
CC(C)N1C(=O)/C(=C\c2nc3ccccc3c(=O)[nH]2)c2ccccc21,31.6µM*,25.1µM*,?,-20.9,?,?
CCS(=O)(=O)C1=NN2C(=N)/C(=C\c3ccc(OCCOc4cccc(OC)c4)c(OC)c3)C(=O)N=C2S1,35.5µM*,56.2µM*,56.2µM*,-78.0*,.,5.3%
CC(=O)c1ccc(S(=O)(=O)NC2CCCCCCC2)cc1,-19.1%,14.9%,-14.0%,?,.,22.8%
SMILES,BAZ2B inh,G9a block,JMJD2A Tudor inh,PI5P4Ka inh,L3MBTL1 block,HP1b chromo inh
CCn1c(CSc2nc3ccccc3[nH]2)n[nH]c1=S,-3.2%,?,6.31µM*,.,6.7%,10.9%
COc1ccc(Nc2nc(N)nc(N)c2S(=O)(=O)c2ccccc2)cc1,-29.0%,-15.4%[59 µM],-29.1%,.,.,23.8%
O=C(N/N=C/c1ccccc1[N+](=O)[O-])c1ccc(CN2CCOCC2)cc1,2.2%,-12.8%[59 µM],-17.5%,4.5,-0.8%,35.1%
CCN1/C(=C\C=C2\C(=O)N(c3ccccc3)C(=S)N2C)Sc2ccccc21,.,?,-22.1%,-22.1,.,-32.8%[57 µM]
COc1ccc(N2CCN(c3oc(COc4ccc(Cl)cc4)nc3C#N)CC2)cc1,3.55µM*,?,?,5.2,?,?
COc1ccc2[nH]c3c(c2c1)CCNC3C1CC=C(C)CC1 (configuration not stated),-37.9%,-20.7%[59 µM],-35.2%,-5.6,-25.3%,10.9%
CCOc1ccccc1OCCOCCN1CCN(Cc2ccccc2)CC1,17.8µM*,.,0.794µM*,0.0,-6.1%,?
Cn1ccnc1SCC(=O)N1CCc2ccccc21,-6.0%,?,-11.2%,-1.3,.,37.4%
O=C(CSc1nnc2c3ccccc3c3ccccc3c2n1)Nc1ccccc1,-5.2%[57.1 µM],44.7µM*,.,.,0.3%,.
CCOc1cc(/C=C(/C#N)C(=O)Nc2ccc(O)cc2)cc(Br)c1O,-37.5%,50.1µM*,-27.0%,-70.7*,-4.6%,-13.1%
Cc1ccccc1NC(=O)CSc1nc(-c2ccc(F)cc2)nc2c1Cc1ccccc1O2,-7.3%,-6.5%[59 µM],-10.6%,.,.,36.1%
O=C(c1ccc2ccccc2n1)N1CCN(c2ccccc2O)CC1,-8.5%,44.7µM*,-25.7%,0.7,12.2%,12.4%
CCCCn1cnc2c(=O)[nH]c(N)nc21,.,.,-4.6%[57.1 µM],.,.,11.2%[57 µM]
Cc1nnc2sc(SCC(=O)Nc3ccc(Cl)cc3)nn2c1=O,39.8µM*,4.9%,?,4.7,.,61.5%
CSc1nc2sc3c(c2c(=O)n1-c1ccc(C)c(Cl)c1)CCN(C(C)=O)C3,79.4µM*,-24.2%[59 µM],-32.4%,.,.,30.9%
O=C1CCCC(O)=C1N=Nc1c(Cl)cc(C(F)(F)F)cc1Cl,70.8µM*,.,?,?,-52.5%,-7.4%
CCCN(CC(=O)Nc1ccc(F)c(F)c1F)C(=O)C1=COCCO1,-10.0%,56.2µM*,2.6%,6.6,1.0%,38.4%
